Screen size: about 410,000 compounds; about 5,100 (1.2%) were called active. Not shown: some 8% with an inconclusive outcome. The call rests on the fitted dose curve; tested in HEK293T cells. The sample as a whole holds a higher share of actives than the screen did.
Test: High Throughput Screening for Foot and Mouth Disease Virus Antivirals; further: read-out not given here; nearly all actives have a fitted effect of over 45% in size
Conditions: FMDV antiviral cell-based qHTS; series mostly up to 57.9 µM; activity change, negative = inhibition: at the top concentration
On the % scale 0 is the no-effect control and ±100 the full control effect; potency means the concentration at half of the fitted maximal effect.

Row | Structure (SMILES) | activity change, negative = inhibition | Potency
1 | O=C1C(c2ccccn2)=[N+]([O-])c2ccccc21 | 16.7% (inactive) | 
2 | CCCCC/C=C\C/C=C\C/C=C\CCCCCCC(=O)NCCO | -10.3% [at 6.7 µM] (inactive) | 
3 | CCN(CC)CCCC(C)n1c2nc(=O)[nH]c(=O)c-2nc2cc(Cl)ccc21 (stereo not drawn) |  | 11.2 µM (active)
4 | CC1CC[C@@]23CCC4(C)[C@@]5(C)CCC6C(C)(C)C(O)CC[C@@]6(C)C5C=C[C@@]4(OC2=O)C3C1C (stereo partly drawn) | -0.0991% (inactive) | 
5 | CCNCCCNCCCNCCCNCC | -1.93% (inactive) | 
6 | CCCCCCCCCCCC(=O)O[C@H](CC(=O)O)C[N+](C)(C)C | -1.5% (inactive) | 
7 | CSc1ccccc1N1CCN(CCCCCC(=O)NC2CCCc3ccccc32)CC1 (stereo not drawn) | -25% (inactive) | 
8 | CSc1nc(Nc2ccc(F)cc2)cc(-c2ccccc2)n1 | -7.74% (inactive) | 
9 | Cn1cnc(C(F)(F)F)c1-c1ccc([N+](=O)[O-])cc1 | -19.4% (inactive) | 
10 | Cc1cc(C=O)c(C)n1-c1ccc(NC2CCCCC2)c([N+](=O)[O-])c1 |  | 31.6 µM (active)
11 | CCOc1ccc(C(=O)Nc2ccc3nc4c(c(Nc5ccccc5OC)c3c2)CCCC4)cc1 | -26% (inactive) | 
12 | Cc1cc(C(=O)COc2ccccc2[N+](=O)[O-])c(C)n1-c1cccc(S(=O)(=O)N2CCOCC2)c1 |  | 12.6 µM (active)
13 | Cc1ccc(C(=O)NC2CCN(C(=O)Nc3ccc(F)cc3)CC2)cc1 | 0% (inactive) | 
14 | COC(=O)N1CCC[C@@]2(CCN(C(=O)NC(C)C)C2)C1 | -20.7% (inactive) | 
15 | Cn1c(=O)c(-c2ccccc2)nc2cnc(N3CCNCC3)nc21 | 6.27% (inactive) | 
16 | Cc1ccc(-c2cn3cc([N+](=O)[O-])ccc3n2)cc1 |  | 11.2 µM (active)
17 | COc1ccc(-n2c(CNC(=O)c3cc(C(F)(F)F)ccc3Cl)nnc2SC)cc1 | -5.43% (inactive) | 
18 | O=C(COc1nc2ccccc2nc1N1CCOCC1)NCC(F)(F)F | -17.8% (inactive) | 
19 | CCOC(=O)c1c(-c2ccc(OC)cc2)oc2ccc(OCc3ccc(C(=O)OC)cc3)cc12 | -24.4% (inactive) | 
20 | Cc1ccc2cccc(NC(=O)c3ccc(OC(C)C)cc3)c2n1 | 10% (inactive) | 
21 | CC1(C(=O)O)CCN1C(=O)/C=C/c1ccccc1 (stereo not drawn) | -4.75% (inactive) | 
22 | CCCN(C/C=C\I)[C@@H]1CCc2cccc(O)c2C1 | -10.2% (inactive) | 
23 | Clc1cc(NC2CCCCC2)ncn1 | -9.43% (inactive) | 
24 | Cn1cc(-c2nc3cnc(N4CCNCC4)nc3n(CCC#N)c2=O)c2ccccc21 | -2.62% (inactive) | 
25 | Cc1ccnc(NS(=O)(=O)c2ccc(NC(=O)c3ccc(S(=O)(=O)N4CCOCC4)cc3)cc2)n1 | -8.56% (inactive) | 

Row | Structure (SMILES) | activity change, negative = inhibition | Potency
26 | O=C(c1ccco1)N1CCC2(CC1)CCN(c1ncccn1)CC2 | -28.1% (inactive) | 
27 | COc1ccccc1N1CCN(c2ncnc3sc(C)c(-c4ccccc4)c23)CC1 |  | 20 µM (active)
28 | Cc1ccc(-c2nn(CCC(=O)Nc3ccc(Cl)c(Cl)c3)c(=O)c3ccccc23)cc1 | 1.63% (inactive) | 
29 | CC(=O)OCC(=O)[C@@]1(O)CCC2C3CCC4=CC(=O)CC[C@@]4(C)[C@]3(F)C(O)C[C@]21C (stereo partly drawn) | 46.7% (inactive) | 
30 | O=c1c(CCc2ccccc2)nc2cncnc2n1C1CC1 | -0.104% (inactive) | 
31 | CC1CCCCC1NC(=O)/C(C#N)=C/C=C/c1ccccc1[N+](=O)[O-] (stereo not drawn) |  | 28.2 µM (active)
32 | Cc1ccc(CSc2nc3[nH]ncc3c(=O)[nH]2)cc1 | 0% (inactive) | 
33 | CC(=O)NC(c1ccccc1)c1nc(-c2ccccc2C)cs1 (stereo not drawn) | -1.87% (inactive) | 
34 | O=C1CCN(Cc2ccc(-c3ccccc3)cc2)CCN1Cc1ccccn1 | -22.3% (inactive) | 
35 | COc1ccc(CCNc2nc3ccc(C)cc3n3cnnc23)cc1OC | -23.1% (inactive) | 
36 | COc1ccc2c(c1)c(=Cc1ccc(N(C)C)cc1)c1cc(-c3ccccc3)[n+](C)n12 |  | 14.1 µM (active)
37 | COc1ccc(-c2ccc(Nc3ccc(S(=O)(=O)N4CCCC4)cc3)nn2)cc1OC |  | 14.1 µM (active)
38 | O=C(c1ccccc1)N1CCN(c2cc(-c3ccccc3)nc3cc(-c4cccc(Cl)c4)nn23)CC1 |  | 25.1 µM (active)
39 | CCc1ccccc1N1C(=O)CN(S(=O)(=O)CC)CC1(C)C(=O)NC1CCCCC1 (stereo not drawn) | 0% (inactive) | 
40 | Cc1ccccc1OCC(=O)NNC(=O)c1cc(S(=O)(=O)N(C)C)ccc1N1CCCC1 | -20.4% (inactive) | 
41 | O=C1c2ccccc2C(=O)N1CCC#Cc1ccc2cc(C3(O)CCCCC3)oc(=O)c2c1 |  | 39.8 µM (active)
42 | CCOC(=O)c1c(S(=O)(=O)N2CCCC(C(=O)NCc3cccc(C)c3)C2)c(C)n(C)c1C (stereo not drawn) | -22.3% (inactive) | 
43 | CC1C(O)CC2C(C(=O)O)=CO[C@@H](O[C@H]3OC(CO)C(O)C(O)C3O)C21 (stereo partly drawn) | -6.83% (inactive) | 
44 | CN(C)S(=O)(=O)c1ccc(NC(=O)COC(=O)Cn2[nH]c(=O)c3ccccc3c2=O)cc1 | -2.54% (inactive) | 
45 | CC1OC(OCC2OC(Oc3c(-c4ccc(O)c(O)c4)oc4cc(O)cc(O)c4c3=O)C(O)C(O)C2O)[C@@H](O)C(O)C1O (stereo partly drawn) | 3.27% (inactive) | 
46 | COc1ccc(Oc2ncc3nc(C)c(=O)n(-c4ccccc4)c3n2)cc1 | -15.8% (inactive) | 
47 | CC1Cc2cc(S(=O)(=O)CCC(=O)NCc3ccc(Cl)cc3)ccc2N1C(=O)C1CC1 (stereo not drawn) | -1.27% (inactive) | 
48 | CN(NC(=O)c1ccccc1F)c1nc(C(F)(F)F)nc2ccccc12 | -5.68% (inactive) | 
49 | OC(CN=c1sc2ccccc2n1CC(O)COc1ccccc1)COc1ccccc1 (stereo not drawn) |  | 20 µM (active)
50 | C=C(C)C1CC=C(CO)CC1 (stereo not drawn) | -0.494% (inactive) | 

Row | Structure (SMILES) | activity change, negative = inhibition | Potency
51 | CCOC(=O)c1c(C)[nH]c2c1-c1ccccc1C(=O)C2=O |  | 7.08 µM (active)
52 | O=C(CSc1ccccc1)Nc1cc(Cl)ccc1Oc1ccccc1 | -28.7% (inactive) | 
53 | NS(=O)(=O)c1ccc(NC(=O)COC(=O)C2(c3ccc(F)cc3)CCCC2)cc1 |  | 17.8 µM (active)
54 | COc1ccc2c(c1)NC(=O)C2CC(=O)N1CCOc2c(cc(-c3cnc4ccccc4c3)cc2OC)C1 (stereo not drawn) | -23.5% (inactive) | 
55 | CCCNC(=O)c1ccc(Cn2c(SCC(N)=O)nc3ccccc3c2=O)cc1 | 4.34% (inactive) | 
56 | O=C(NCc1ccc(F)cc1)C1CCN(C(=O)Nc2ccc(F)cc2)CC1 | -17% (inactive) | 
57 | CCOC(=O)c1c(C(C#N)C#N)cc(C)nc1C | 18.2% (inactive) | 
58 | COc1ccc(C(=O)N2CCC3(CCCN(C(c4ccccc4)c4ccccc4)C3)CC2)cc1 | 2.28% (inactive) | 
59 | CCC1(C2CCN(C(=O)c3cccc(F)c3F)CC2)NC(=O)N(CCc2scnc2C)C1=O (stereo not drawn) | 7.43% (inactive) | 
60 | Cc1nnc2n1N=C(c1ccc3c(c1)NC(=O)CO3)CS2 | 21.3% (inactive) | 
61 | CCN(CCCNC(=O)CSc1cc(=O)n(C)c2cc(Cl)ccc12)c1cccc(C)c1 | -13.6% (inactive) | 
62 | Cc1nc(-c2ccccc2)cn2c1nc1ccccc12 | -9.62% (inactive) | 
63 | Cc1ccc(NC(=O)COc2coc(CN3CCc4ccccc4C3)cc2=O)cc1Cl | -22.8% (inactive) | 
64 | Cc1ccc2nc(NC(=O)C3CCN(S(=O)(=O)c4ccc5c(c4)oc(=O)n5C)CC3)sc2c1 |  | 12.6 µM (active)
65 | COc1ncc2nc(-c3ccc(Cl)cc3)c(=O)n(C)c2n1 | 9.77% (inactive) | 
66 | C#CCOc1ccccc1/C=C1/C(=O)ON=C1C |  | 39.8 µM (active)
67 | CC(=O)c1c(C)[nH]c(C(=O)OCC(=O)NCCC(C)C)c1C | -26.4% (inactive) | 
68 | CCN1CCN(c2ncc3c(n2)CC(c2ccccc2O)CC3=O)CC1 (stereo not drawn) | -14.9% (inactive) | 
69 | COc1ccc(CCNc2ncnc3c2cnn3-c2ccc(C)cc2)cc1 | -11.5% (inactive) | 
70 | CCN(C(=O)CSc1nnnn1-c1ccccc1OC)C1CCS(=O)(=O)C1 (stereo not drawn) | 17.3% (inactive) | 
71 | O=C1CCCCC1C(=O)c1ccccc1 (stereo not drawn) | -4.76% (inactive) | 
72 | COc1cccc(N2CCN(C(=O)CCCCCn3c(=O)[nH]c4ccccc4c3=O)CC2)c1 | -21.8% (inactive) | 
73 | CC(=O)OC1C2CCC3C1(CC(O)[C@@]1(O)[C@@H](CC(O)C1(C)C)[C@]3(C)O)C[C@@]2(C)O (stereo partly drawn) | -11.7% (inactive) | 
74 | COc1cc(C(=O)N2CCC(c3ccncc3)CC2)cc(OC)c1OC | 23.5% (inactive) | 
75 | Cc1ccc(CC2(O)CCN(CCOc3ccc(O)cc3)CC2)cc1 | -14.5% (inactive) | 

Row | Structure (SMILES) | activity change, negative = inhibition | Potency
76 | COc1ccccc1CNc1cc(-c2ccccc2CN(C)C)ncn1 | -23.5% (inactive) | 
77 | COc1ccc(Oc2ncc3nc(-c4ccc(F)cc4)c(=O)n(C)c3n2)cc1 | -9.03% (inactive) | 
78 | COc1ccc(CCNC2=C(Cl)C(=O)N(Cc3ccccc3)C2=O)cc1OC |  | 25.1 µM (active)
79 | COC(=O)C(c1ccccc1)N1CCCCCC1 (stereo not drawn) | -7.95% (inactive) | 
80 | COc1cc(=O)n2c(c1C(=O)NCc1ccco1)CCN(Cc1ccccc1)CC2 | 2.46% (inactive) | 
81 | CCc1cccc(C)c1Nc1c(-c2ccc(N(C)C)cc2)nc2ncccn12 | -23.4% (inactive) | 
82 | O=C(CSc1ncc(CO)n1Cc1ccc(Cl)cc1)NCc1ccc(F)cc1 | 5.89% (inactive) | 
83 | CC(=O)c1c(C)[nH]c(C(=O)Nc2cc(S(=O)(=O)N(C)C)ccc2C)c1C | -11.7% (inactive) | 
84 | COC(=O)CCNc1ccc2c(c1)OCCO2 |  | 11.2 µM (active)
85 | COc1cccc(CNc2nccn(-c3ccc(OC)c(OC)c3)c2=O)c1 | -12.6% (inactive) | 
86 | Cc1c(NC(=O)C(C)(C)C)cccc1-c1nc2ccccc2s1 | -7.55% (inactive) | 
87 | Cc1sc2ncnc(SCC(=O)Nc3ccc(CN4CCCC4)cc3)c2c1C | -22.6% (inactive) | 
88 | CCCCSc1[nH]c(=O)c(C(=O)OCC)cc1C#N | 5.15% (inactive) | 
89 | Cc1occc1C(=O)Nc1cccc(S(=O)(=O)N2CCOCC2)c1 | 15.8% (inactive) | 
90 | Cc1ccc(C(=O)Nc2ccc(OCc3cc(=O)n4c(C)csc4n3)cc2)cc1 | -2.45% (inactive) | 
91 | CCOC(=O)c1cc2cc(-c3c(C(=O)OCC)oc4cc(O)cc(O)c4c3=O)ccc2o1 |  | 31.6 µM (active)
92 | C[C@@H]1CN(Cc2ccc3c(c2)CN(Cc2ccc(Oc4ncccn4)cc2)CCO3)C[C@H](C)O1 | -3.92% (inactive) | 
93 | Cc1c(C(=O)N2CCCC2)oc2c1-c1nn(CC(=O)NCc3ccc(OC(C)C)cc3)cc1CC2 |  | 28.2 µM (active)
94 | C[C@@]12CCC3C(CC[C@@H]4CC(O)CC[C@@]34C)C1CCC2O (stereo partly drawn) | -0.759% (inactive) | 
95 | CCCCC/C=C\C/C=C\C/C=C\C/C=C\CCCCCC(=O)NCCO | -8.95% [at 6.7 µM] (inactive) | 
96 | CC(=O)N1CCC2(CCCN(Cc3ccc(C#N)cc3)C2)CC1 | 1.78% (inactive) | 
97 | N#Cc1cccc(-c2ccc3ncnc(NCc4cccs4)c3c2)c1 | -17.2% (inactive) | 
98 | CCN1CCN(C(=O)CCN2C(=O)c3ccccc3C2=O)CC1 | -0.0403% (inactive) | 
